NPR1 antag: Natriuretic polypeptide receptor (hNpr1) antagonism - Primary qHTS. Potency, µM (highest dose often 46.3 µM), for inactives: at the top dose activity change, negative = inhibition, most hits filed as inhibitors. 76,000 compounds, 1.6% hits. HEK293 hNpr1 GloSensor cGMP, ANP-stimulated luminescence; calls by dose curve; further: nearly all actives have a fitted effect of over 60% in size
Target sequence (P16066 whole entry, looked up): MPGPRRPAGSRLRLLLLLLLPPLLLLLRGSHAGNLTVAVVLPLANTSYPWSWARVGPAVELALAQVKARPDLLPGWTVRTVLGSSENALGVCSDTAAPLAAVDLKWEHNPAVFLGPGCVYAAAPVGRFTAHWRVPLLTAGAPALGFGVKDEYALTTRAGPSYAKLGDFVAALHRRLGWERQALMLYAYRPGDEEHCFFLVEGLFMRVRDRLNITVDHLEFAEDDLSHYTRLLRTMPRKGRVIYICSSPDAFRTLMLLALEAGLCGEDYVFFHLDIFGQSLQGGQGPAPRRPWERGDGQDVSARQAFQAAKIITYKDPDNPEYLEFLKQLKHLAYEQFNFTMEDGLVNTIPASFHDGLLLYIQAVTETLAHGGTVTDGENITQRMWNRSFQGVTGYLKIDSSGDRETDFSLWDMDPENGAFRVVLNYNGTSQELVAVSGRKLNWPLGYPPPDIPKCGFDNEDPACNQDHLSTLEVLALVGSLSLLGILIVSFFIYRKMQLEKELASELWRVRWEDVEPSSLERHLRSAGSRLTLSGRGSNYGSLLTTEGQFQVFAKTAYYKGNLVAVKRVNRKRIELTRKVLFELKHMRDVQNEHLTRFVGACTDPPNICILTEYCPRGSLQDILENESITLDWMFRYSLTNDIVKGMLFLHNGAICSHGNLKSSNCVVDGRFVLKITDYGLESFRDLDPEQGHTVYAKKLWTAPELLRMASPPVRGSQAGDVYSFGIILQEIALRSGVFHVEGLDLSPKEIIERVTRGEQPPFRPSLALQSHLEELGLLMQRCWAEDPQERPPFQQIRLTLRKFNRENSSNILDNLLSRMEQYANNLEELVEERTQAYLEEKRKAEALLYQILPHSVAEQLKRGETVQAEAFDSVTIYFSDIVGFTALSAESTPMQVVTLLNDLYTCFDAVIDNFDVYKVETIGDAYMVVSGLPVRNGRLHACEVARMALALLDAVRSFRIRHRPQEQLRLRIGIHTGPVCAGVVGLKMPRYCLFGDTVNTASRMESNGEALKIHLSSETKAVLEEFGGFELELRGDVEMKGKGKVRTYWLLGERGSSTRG
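Compound pre-incubated 30 min at room temperature on GloSensor-loaded HEK293 cells stably carrying hNpr1 and the pGS-40F cGMP biosensor. Stimulation uses hNppA at 0.1 nM final; luminescence is taken at baseline and 20 min post-agonist.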
SNCA expr inhib: Primary qHTS assay for inhibitors of alpha-synuclein gene (SNCA) expression | HEK-293 SNCA-luciferase knock-in, luminescence, 24 h | Potency, µM (titrated, usually from 57.2 µM), without a hit: at the top dose activity change, negative = inhibition, most hits filed as inhibitors | 140,000 compounds, 0.17% hits | AID 1671194, 2021;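 further: plate controls were DMSO cells for no effect and cell-free wells for full effect; nearly all actives have a fitted effect of over 45% in size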
SNCA viab count: GF-AFC viability counterscreen for inhibitors of alpha-synuclein gene (SNCA) expression. HEK-293-SNCA-luc viability, GF-AFC fluorescence, 24 h. 150,000 compounds, 0.12% hits. Potency, µM (titrated, usually from 57.1 µM), for inactives: at the highest dose activity change, negative = cytotoxicity, hits mostly cytotoxic;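 further: 0% = DMSO-treated cells and -100% = medium-only wells without cells; nearly all actives have a fitted effect of over 30% in size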
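HEK-293-SNCA-luc cells (1500/well) plated 24 h, then exposed 24 h to a dilution series; GF-AFC added 30 min at 37C, fluorescence 405/540 nm; normalised to medium-only and DMSO wells, Hill fit.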
HEK cytotox: Cytotoxic Profiling in HEK 293 Cell Line of Diverse Libraries Using Quantitative High-Throughput Screening; Potency, µM (top dose mostly 115 µM), for the others: at the top dose activity change, negative = cytotoxicity, actives largely listed as inhibitors; HEK 293 viability, ATP luminescence (CellTiter-Glo), 48-72 h; 94,000 compounds, 6.6% hits; AID 1345083, 2018; further: nearly all actives have a fitted effect of over 60% in size
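Cytotoxicity was scored by loss of ATP-coupled luminescence (CellTiter-Glo) in HEK 293 cells. Compound treatment ran 48 or 72 hr at 37 degree Celsius, 5% CO2, 95% humidity.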
3T3 cytotox: Cytotoxic Profiling in NIH 3T3 Cell Line of Diverse Libraries Using Quantitative High-Throughput Screening; 94,000 compounds, 4.3% hits; Potency, µM (titrated, usually from 96.7 µM), for the others: at the highest dose activity change, negative = cytotoxicity, usual class: inhibitors; NIH 3T3 viability, CellTiter-Glo ATP luminescence, 48-72 h; further: nearly all actives have a fitted effect of over 55% in size
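NIH 3T3 cells at 400 cells/well received 23 nL of compound by pintool and were incubated 48 or 72 h at 37 °C. Viability was read as ATP-coupled CellTiter-Glo luminescence.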
Luciferase inh: Firefly luciferase inhibition profiling of diverse chemical library using quantitative high-throughput screening; Luciferin 4-monooxygenase (Photinus pyralis), P08659; purified P. pyralis luciferase, luminescence, biochemical; Potency, µM (series often up to 115 µM), most hits filed as inhibitors; 76,000 compounds, 2.5% hits; AID 1347043, 2019; further: nearly all actives have a fitted effect of over 65% in size
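Purified P. pyralis luciferase (10nM final) in 50mM Tris acetate pH 7.5, 10mM Mg acetate, 0.01% Tween-20, 0.05% BSA with 10uM D-luciferin and 10uM ATP. Compounds titrated qHTS. Luminescence imaged on CCD.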
* marks the source's active call; other numbers are inactive results; i = inactive; ? = inconclusive; nt = no result shown; [ ] = another dose, or the depositor's remark. Shown are actives, neighbours in structure and some others; about 7.2% of the full set was active somewhere. Unless noted, the call rests on the fitted dose curve; in most records, active means well fitted curve in the direction sought with a large enough effect; inconclusive means small, poorly fitted or top-dose-only effect, or another doubt; inactive means no such curve, though single readings can be large; an effect the other way counts as inactive or inconclusive. Unless noted, on the % scale 0 is the no-effect control and ±100 the full control effect; potency means the concentration at half of the fitted maximal effect.

SMILES | NPR1 antag | SNCA expr inhib | SNCA viab count | HEK cytotox | 3T3 cytotox | Luciferase inh
Cc1ccc(S(=O)(=O)N2CC(c3noc(-c4cccnc4)n3)C2)cc1Cl | -15.6% | -8.7% | 4.2% | ? | -19.3% | i
O=C(C1CCc2ncc(-c3ccsc3)n2C1)N1CCC(Cc2ccccc2)CC1 (stereo unspecified) | 4.0% | 15.2% | -0.8% | -22.0% | -27.2% | i
O=C1Nc2ccccc2C12CN(Cc1ccsc1)C2 | nt | 0.8%[87.6 µM] | -3.2%[87.6 µM] | -28.7%[172 µM] | -11.4%[138 µM] | nt
COc1cccc(S(=O)(=O)N2CCC3(CC2)CNC(C(=O)O)C3)c1 (stereo unspecified) | -9.3% | -2.6% | -1.3% | -1.1% | -13.8% | i
Cc1cccc([S+](=O)([O-])N2CCC3(CC2)OCCN(CC2CC2)C3=O)c1 | ? | -29.0%[87.6 µM] | 4.6%[87.6 µM] | -14.5%[172 µM] | ? | i
CC(C)N1CC[C@H](c2nnc(-c3ccccc3F)o2)C1 | 3.0%[70.6 µM] | 190.6%[87.6 µM] | -2.8%[87.6 µM] | i | i | 39.8µM*
Cc1nn(CCC#N)c(C)c1[C@@H]1C=C[C@@H](NC(=O)Nc2ccc(Cl)cc2)C1 | -17.4%[70.6 µM] | 15.7%[87.6 µM] | -4.7%[87.6 µM] | ? | ? | i
COc1cccc([S+](=O)([O-])N2CCC(N3C(=O)c4c(c(C)nn4-c4ccccc4)C3C)CC2)c1 (stereo unspecified) | nt | nt | nt | -24.7% | -13.3% | nt
O=C(Nc1ccc(C(F)(F)F)cc1)N[C@H]1[C@H](O)[C@H](O)C[C@@H]1c1ccccc1 | -13.4%[70.6 µM] | -18.9%[87.6 µM] | -9.3%[87.6 µM] | ? | 79.4µM* | i
Cc1cc(-c2nccc3c(=O)cc(N(C)c4ccccc4)oc23)ccn1 | -1.4%[70.6 µM] | 7.2%[87.6 µM] | -7.5%[87.6 µM] | ? | 10µM* | i
C[S+](=O)([O-])Nc1cccc(-c2cc3c(ccn3Cc3cccnc3)c(C3=CCOCC3)n2)c1 | -9.5% | 4.0% | 8.3% | ? | ? | i
CN1CCN(c2cc(=O)c3ccnc(-c4cccc(F)c4)c3o2)CC1 | -1.1%[70.6 µM] | 21.4%[87.6 µM] | -9.3%[87.6 µM] | -13.5%[172 µM] | 35.5µM* | i
COc1ccc(-c2cccc(C(=O)NCc3ccc(F)cc3)c2)nn1 | nt | nt | nt | 89.1µM* | ? | nt
CCOc1ccc(C(=O)N2CCCC3(C2)NC(=O)N(Cc2cccc(Cl)c2)C3=O)cc1 (stereo unspecified) | 1.7% | -4.1% | 5.6% | ? | -26.7% | i
COc1ccc(-c2noc([C@@H]3Cc4nc[nH]c4CN3Cc3ccc(C)cc3)n2)cc1 | -24.9%[70.6 µM] | ? | ? | 89.1µM* | ? | 63.1µM*
CCc1nc2c(c(-c3ccc(OC)cc3)n1)CN([S+](=O)([O-])c1cccs1)CC2 | nt | 6.3% | 0.6% | 0.9% | 11.2µM* | nt
O=C(NCCc1cnc[nH]1)C1CC(=O)N(c2n[nH]c3ccccc23)C1 (stereo unspecified) | 0.6% | -5.2% | -4.9% | 3.5% | i | i
CCOCCNc1ncnc2c1CN(C1CCCCC1)C(=O)CN2C | nt | 56.1% | -14.1% | i | -7.6% | nt
O=C(c1ccc(C(F)(F)F)cc1)N1CCC2(CC1)CNc1ccccc1[S+](=O)([O-])N2 | -4.0% | 4.0% | 0.0% | 50.1µM* | -11.9% | i
O=C(NCC1CCCCCC1)[C@@H]1CCCN1c1nccc(Nc2ccccc2Cl)n1 | nt | ? | 4.7%[12.5 µM] | 25.1µM* | 31.6µM* | nt
Cc1cccc(C(=O)N[C@H]2CN(CCS(C)(=O)=O)C[C@@H]2C(C)C)c1 | -0.5% | 8.1% | -7.9% | i | -1.4% | i
CC1=NS(=O)(=O)N(C)C=C1C(=O)OCc1noc(-c2ccccc2Cl)n1 | 11.2µM* | -26.8% | 4.5% | ? | ? | ?
Cc1noc2c(-c3cccc(CO)c3)cc(-c3cccs3)nc12 | 2.0%[70.6 µM] | -14.3%[87.6 µM] | -8.7%[87.6 µM] | 100µM* | 44.7µM* | i
CN(C)c1ccc(C(=O)NC2CCN(c3cc(-c4ccc(Cl)cc4)[nH]n3)C2)cc1 (stereo unspecified) | -22.2% | -15.6% | -9.9% | ? | ? | i
O=C1COc2ccc(-c3cccnc3)nc2CN1Cc1ccc(C(F)(F)F)cc1 | -17.3%[70.6 µM] | ? | -4.3%[87.6 µM] | ? | ? | i
SMILES | NPR1 antag | SNCA expr inhib | SNCA viab count | HEK cytotox | 3T3 cytotox | Luciferase inh
Cc1ccc(NC(=O)c2ccc3c(c2)N(C)C2CCCCN2C3=O)cc1C (stereo unspecified) | -3.3% | 148.8% | -4.8%[12.5 µM] | ? | ? | 39.8µM*
COCC1CN(C(C)=O)CC12CCN(Cc1ccc(OC)c(C)c1)CC2 (stereo unspecified) | -0.7% | -23.0% | -8.0% | -3.0% | i | i
CCS(=O)(=O)N1CCC2(CCC(=O)N(Cc3ccccc3)CC2)CC1 | -0.1% | -19.5% | 1.4% | -15.0% | -8.2% | i
Cc1nn(CCC#N)c(C)c1[C@@H]1C=C[C@@H](NC(=O)Nc2ccccc2)C1 | 2.8%[70.6 µM] | 35.7%[87.6 µM] | 0.3%[87.6 µM] | -3.4%[172 µM] | ? | ?
Cc1ccc(S(=O)(=O)N2CCC(OC3CCN(Cc4ccccc4)CC3)CC2)c(C)c1 | -15.9% | -24.6% | -0.1% | ? | 31.6µM* | i
C=C[C@H](/C=C\c1ccc(O)cc1)c1ccc(O)cc1 | nt | nt | -3.0% | nt | nt | nt
CCCOc1ccccc1C(C)Nc1nc(-c2cccnc2)nc2c1CNC2 (stereo unspecified) | -29.0% | 14.1% | -2.3% | 79.4µM* | ? | i
CCCn1cc(-c2ccncc2)cc1C(=O)N1CCN(c2ccccc2F)CC1 | -19.9% | 5.4% | -2.8% | 44.7µM* | ? | i
COCCn1ccc2c(C3=CCOCC3)nc(-c3cccc(CO)c3)cc21 | 3.0%[70.6 µM] | 4.9%[87.6 µM] | -0.5%[87.6 µM] | ? | 12.6µM* | i
Cc1cn2nc(C(=O)N3CCC(NC(=O)c4cccc(N(C)C)c4)CC3)cc2c(=O)[nH]1 | -0.4% | 162.7% | 1.5% | -12.0% | -20.2% | 35.5µM*

High-throughput results from PubChem BioAssay.
